# The list is not random: actives were taken first. Their share in the collection is about 6.5%.
# Lassa entry inh: qHTS for Inhibitors of binding or entry into cells for Lassa Virus; Potency, µM (highest dose often 37.9 µM), for the others: top-dose activity change, negative = inhibition, hits mostly inhibitors; 1.2% of 300,000 active; Lassa virus pseudotype entry inhibition, cell reporter; calls by dose curve; tested in HEK293 cells; note: potency is the fitted concentration of half-maximal effect; nearly all actives have a fitted effect of over 50% in size
# Vaccinia Venus: qHTS for Stage-Specific Inhibitors of Vaccinia Orthopoxvirus: Venus Reporter Primary qHTS; 0.46% of 330,000 active; Potency, µM (series often up to 36.5 µM), inactives show top-dose activity change, negative = inhibition, usual class: inhibitors; AID 720580, 2013; Vaccinia virus Venus reporter expression, fluorescence; calls by dose curve; tested in A549 cells; note: potency is the fitted concentration of half-maximal effect; nearly all actives have a fitted effect of over 30% in size
# HCMV inh: qHTS Assay for inhibitors of the human cytomegalovirus (HCMV) | activity change, negative = inhibition, % at 57.5 µM | 4.5% of 410,000 active | AID 1259415, 2018 | HFF cells, HCMV-luciferase reporter, 72 h; stronger effect = lower value; in the data active = activity change below about -60%; inconclusive = no clear call, values can overlap the other calls; inactive = above about -39%
#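 Inhibition of viral replication was scored as loss of reporter luminescence in HFFs infected with HCMV-luciferase (MOI 1 PFU/cell) for 72 h; compounds tested at 2 doses, normalized to buffer and Salinomycin controls.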
# Vaccinia mCherry: qHTS for Stage-Specific Inhibitors of Vaccinia Orthopoxvirus: mCherry Reporter Primary qHTS; Vaccinia virus mCherry reporter infection, fluorescence; Potency, µM (top dose mostly 36.5 µM), inactives show top-dose activity change, negative = inhibition, most hits filed as inhibitors; 0.63% of 310,000 active; AID 720579, 2013; calls by dose curve; tested in A549 cells; note: potency is the fitted concentration of half-maximal effect; nearly all actives have a fitted effect of over 35% in size
# Marburg entry inh: qHTS for inhibitors of binding or entry into cells for Marburg Virus | Potency, µM (top dose mostly 37.8 µM), without a hit: top-dose activity change, negative = inhibition, usual class: inhibitors | 1.8% of 300,000 active | Marburg virus pseudotyped entry inhibition, cell reporter | AID 540276, 2011; calls by dose curve; tested in HEK293 cells; note: potency is the fitted concentration of half-maximal effect
# FMDV inh: High Throughput Screening for Foot and Mouth Disease Virus Antivirals; Potency, µM (doses to about 57.9 µM), inactives show at the highest dose activity change, negative = inhibition, most hits filed as inhibitors; 1.2% of 410,000 active; AID 1159524, 2015; FMDV antiviral cell-based qHTS; calls by dose curve; tested in HEK293T cells; note: read-out not given here; potency is the fitted concentration of half-maximal effect; nearly all actives have a fitted effect of over 45% in size
# Numbers without * were called inactive; i = inactive; ? = inconclusive; . = not tested or not shown; [ ] = another dose, or the depositor's remark. % is set by controls: 0 for no effect and ±100 for the full control effect.
SMILES,Lassa entry inh,Vaccinia Venus,HCMV inh,Vaccinia mCherry,Marburg entry inh,FMDV inh
Cc1nc2cnc(N(C)C)nc2n(CCc2ccccc2)c1=O,.,.,.,.,.,-15%
C/C(=N\NC(=S)NCc1ccccc1)c1ccc(Cl)s1,-29%,-19%,?,-19%,?,50%
COC(=O)/C=C1/OC(c2ccccc2)=CC1=O,.,.,.,.,8%,.
O=C(c1ccc2c(c1)OCCO2)N(Cc1cccnc1)c1nc2c(F)cc(F)cc2s1,?,-9%[7.34 µM],-29,-11%[7.34 µM],.,0%
O=C(Nc1cccc(-c2csc(Nc3cccc(C(F)(F)F)c3)n2)c1)c1cc([N+](=O)[O-])cc(C(F)(F)F)c1,.,-30%,24,?,.,40µM*
Nc1ncnc(Sc2ncccn2)c1[N+](=O)[O-],.,.,41,.,.,32µM*
COc1ccc(-c2nc3cc(F)ccc3nc2C(=O)Nc2c(C)cccc2C)cc1,.,.,16,.,.,.
Cc1nn(-c2ccccc2Cl)c(Cl)c1/C=N/Nc1cccc(C(=O)O)c1,?,-19%,151,-3%,?,7.1µM*
Cc1ccc(NC(=O)CSc2nnc(-c3cccnc3)s2)cc1,7%,-13%,11,-15%,10%,-5%
CC(C)(C)OC(=O)N[C@@H](Cc1ccccc1)C(=O)N1CCC(C(=O)O)CC1,5%,-7%,-22,.,3%,-10%
COc1ccc(NC(=O)N2CCCC3(CCN(S(=O)(=O)c4ccccc4)CC3)C2)cc1,.,.,.,.,.,-1%
COc1ccc(O[C@H]2C=C[C@@H](c3ccccc3)O[C@H]2COC(=O)CCC(C)=NO[C@H](C)c2cn([C@H](CO)Cc3ccccc3)nn2)cc1,?,.,.,.,-9%[14.2 µM],.
Cc1c(C)n(Cc2ccccc2)c2ncnc(NN)c12,.,.,-73*,.,.,?
C[C@H](CO)N1C[C@H](C)[C@@H](CN(C)S(C)(=O)=O)OCc2cn(nn2)CCCC1=O,.,.,-2,.,.,.
Oc1ccc(C[C@H]2CNCCN2CCc2cc(C(F)(F)F)cc(C(F)(F)F)c2)cc1,.,-28%,12,-13%,.,-24%
CCCCN(CCCC)C(=S)N/N=C/c1c(C)[nH]n(-c2ccccc2)c1=O,?,-20%,-1,?,?,-24%
O=C(NCc1ccc(C(F)(F)F)cc1)O[C@H]1CC[C@@]23CCCN2C(=O)CCC[C@H]3[C@H]1Cc1ccccc1,.,.,0,.,.,.
CCC(Sc1nnc(-c2ccc(C)c(Cl)c2)n1CC)C(=O)Nc1nccs1 (configuration not stated),?,.,?,.,?,22µM*
CCCC1(c2ccccc2)NC(=O)N(CC(=O)Nc2sc(-c3ccccc3)cc2C(=O)OCC)C1=O (configuration not stated),?,-1%,-62*,i,?,14%
Cc1c(C(=O)OCCOc2ccccc2)[nH]c2c1C(=O)CC(c1ccccc1Cl)C2 (configuration not stated),-12%[46.1 µM],-29%[7.34 µM],-86*,?,?,?
CC1(C)c2ccccc2N2CC(=O)N[C@@]21/C=C/C=C/c1ccccc1,6%,-16%,-66*,-23%,?,-28%
CCOC(=O)C1=CCN(S(=O)(=O)c2ccccc2Cl)C1c1ccc(Cl)cc1 (configuration not stated),.,.,-28,.,.,.
COc1cccc(-c2cc(C(=O)N3CCN(Cc4ccccc4)CC3)no2)c1,-3%,-14%,23,i,7%,14%
COCC(=O)Nc1cc(C(=O)NC2CCCc3ccccc32)c2c(c1)nc(-c1ccncc1)n2C (configuration not stated),.,-8%,.,-14%,.,-8%
CCOc1ccc(-c2cc3c(=O)n(CC(=O)NCc4ccccc4)ccn3n2)cc1,3%[46.1 µM],1%,54,-9%,.,35%
SMILES,Lassa entry inh,Vaccinia Venus,HCMV inh,Vaccinia mCherry,Marburg entry inh,FMDV inh
COc1ccccc1N(C)S(=O)(=O)c1ccc(C(=O)Nc2nc(C)cs2)cc1,?,.,-18,.,16µM*,28µM*
Cc1ccccc1N1CC(c2nc3ccccc3n2CCC2CCCCC2)CC1=O (configuration not stated),-2%[46.1 µM],?,?,-10%,3%[46.1 µM],?
CCCCCC(=O)N1C[C@H](n2cc(C3CC3)nn2)[C@@H](O)C[C@H]1c1ccc(Cl)cc1,-37%[46.1 µM],.,.,.,.,.
CC1=C(C(=O)NC2CCCc3c2cnn3-c2cccc(C)c2C)OCCO1 (configuration not stated),?,-30%,-79*,-23%,?,?
Clc1ccccc1Nc1nnc(-c2ccncc2)s1,5µM*,-9%,?,i,?,?
CCCCN(C)C(=O)c1[nH]c(C(F)(F)F)nc1-c1ccccc1,.,4%,-15,-2%,.,-18%
CCN(CC(=O)Nc1ccc(NC(C)=O)cc1)C(=O)Cc1ccc(Cl)c(Cl)c1,.,-1%,-64*,-6%,1%[46.1 µM],?
N#Cc1c([N+](=O)[O-])cc([N+](=O)[O-])cc1S(=O)(=O)Cc1ccccc1,11µM*,?,-99*,?,?,28µM*
C#CCNC(=O)[C@H]1C=C(OC)C(=O)C[C@H](c2ccccc2)[C@H]1C,.,.,.,.,8%[14.2 µM],.
O=C(CSc1ccccc1Cl)N1CCC(c2nc3ccccc3s2)CC1,2%,?,2,.,-15%,35µM*
N#Cc1ccc2nc(-c3ccc(CN4CCC(n5cc(-c6ccccc6)[nH]c5=O)CC4)cc3)c(-c3ccccc3)nc2c1,.,.,-99*,.,.,.
Cc1ccc(C)c(SCC(=O)Nc2cccc(S(=O)(=O)NC3=NCCCCC3)c2)c1,-8%,-17%,-30,i,?,-10%
CC1=NN(c2ccc(Cl)cc2)C(=O)/C1=C\c1cccn1-c1ccc(S(N)(=O)=O)cc1,2%,-29%,-8,-18%,-3%,40µM*
CSc1ccc(/C=C/c2ccnc3ccccc23)cc1,.,4%,.,-6%,.,.
CN1C(=O)C(C(Nc2ccccc2)c2ccc(Br)cc2)c2ccccc21 (configuration not stated),.,.,49,.,.,.
Nc1[nH]c(C(=O)c2ccccc2)c(-c2ccccc2Br)c1C(=O)NCCc1c[nH]c2ccccc12,.,-17%,-40,-18%,.,-24%
Cc1c(F)cccc1NC(=O)CCCCCC1NC(=O)NC1C (configuration not stated),17%,-7%,-71*,-11%,20%,44%
C/C(=N/NC(=O)c1ccc(C)s1)c1cccc(NC(=O)COc2ccc(Cl)cc2Cl)c1,-25%,3%,-35,.,?,15%
O=C(Nc1ccccc1C(F)(F)F)N[C@H]1CC[C@@]23CCCN2C(=O)CCC[C@H]3C1Cc1ccccc1 (some centres not stated),.,.,5,.,.,.
N=c1c2c(ncn1Cc1ccco1)Oc1ccc3ccccc3c1C2c1ccccc1 (configuration not stated),?,?,30,?,9.2µM*,?
CCOC(=O)Cc1csc(NC(=O)CC(C)(C)C)n1,7.1µM*,-3%,121,-10%,?,23%

# Screening results (PubChem BioAssay)
